MsrA act: bovine MsrA enzyme activators, primary screen, biochemical, absorbance, HTS; purified bovine MsrA, absorbance read-out; activation, % at 10.6 µM; 360,000 tested, 0.3% active; AID 602163, 2012; in the data active means activation above about 7.5%
HTR5A ag ctr: HTR5A agonists in luminescence cell assay, primary screen, counter-screen for OPRM1-OPRD1 heterodimer agonist project, full-deck HTS; cell-based; 340,000 tested, 0.61% active; 5-hydroxytryptamine receptor 5A (Homo sapiens), P47898; AID 504692, 2011; activation, % at 9.3 µM; in the data active means activation mostly above about 9.5%, no sharp cut-off; inactive means mostly below about 7.6%
Target sequence (P47898 whole entry, looked up): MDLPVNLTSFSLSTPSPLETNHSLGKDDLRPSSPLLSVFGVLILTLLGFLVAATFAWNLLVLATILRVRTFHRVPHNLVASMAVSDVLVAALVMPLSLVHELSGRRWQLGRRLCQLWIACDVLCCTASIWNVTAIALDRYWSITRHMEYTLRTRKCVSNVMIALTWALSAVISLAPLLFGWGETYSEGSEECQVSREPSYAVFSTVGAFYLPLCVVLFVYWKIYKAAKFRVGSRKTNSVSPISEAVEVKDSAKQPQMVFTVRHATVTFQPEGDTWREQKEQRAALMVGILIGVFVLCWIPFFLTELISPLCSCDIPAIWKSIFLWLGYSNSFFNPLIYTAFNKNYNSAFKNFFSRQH
MOR-DOR inv ag: inverse agonists of MOR-DOR heterodimerization, primary screen, cell-based, luminescence; 340,000 tested, 0.21% active; cell-based MOR-DOR heterodimer luminescence, inverse agonism; inhibition, % at 9.3 µM; in the data active means inhibition above about 22%, passing the limit was not always enough
HTR5A inv ag: HTR5A inverse agonists in luminescence cell assay, primary screen, counter-screen for OPRM1-OPRD1 heterodimer inverse agonist project, full-deck HTS; 5-hydroxytryptamine receptor 5A (Homo sapiens), P47898; HTR5A cell line, inverse agonism; inhibition, % at 9.3 µM; 340,000 tested, 0.083% active; AID 504634, 2011; in the data active means inhibition mostly above about 23%, no sharp cut-off; inactive means mostly below about 18%
MsrA inhibitor: bovine MsrA enzyme inhibitors, primary screen, biochemical, absorbance, HTS | Methionine sulfoxide reductase A (Bos taurus) | purified bovine MsrA, absorbance read-out | inhibition, % at 15.5 µM | 360,000 tested, 0.75% active
OPRM1-OPRD1 ag: agonists of OPRM1-OPRD1 heterodimerization, primary screen, cell-based, luminescence; Mu-type opioid receptor (Homo sapiens) + Delta-type opioid receptor (Homo sapiens), …; cells; activation, % at 9.3 µM; 340,000 tested, 0.3% active; in the data active means activation above about 18%
MsrA conf: bovine MsrA inhibitors, retest, confirmation, biochemical, absorbance, HTS; purified bovine MsrA, absorbance read-out; AID 651822, 2012; shares compounds with MsrA inhibitor; 2,300 tested, 41% active; inhibition, % at 15.5 µM;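 further: coupled to thioredoxin reductase with NADPH and selenocystamine and DMSO as substrate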
Of the large screens only hits and unclear results are named; the others gave an inactive call (follow-up assays come after a bar, where shown). Sampled rows, rich in hits. Any-hit rate of the full collection: about 1.9%. Unless noted, no stated cut-off is given here; in the data, active means inhibition above about 4.5%; inactive means the rest.

O=C(COc1cccc2ccccc12)Nc1cc(Cl)ccc1C(=O)O	none
CSCCC(C(=O)Nc1c(C)cccc1C)n1c(-c2cnc(C)cn2)nc2ccccc21 (stereo not given)	none (no result: MsrA act, HTR5A ag ctr, MOR-DOR inv ag, HTR5A inv ag, OPRM1-OPRD1 ag)
COc1ccc(CC(=O)N2CCN(c3ccc(C4=NNC(=O)CC4C)cc3)CC2)cc1 (stereo not given)	MsrA inhibitor 4.8 | MsrA conf inactive
COc1cc(/C=C2/C(C)=C(C#N)c3nc(N)c(C#N)c(C)c32)ccc1OCC(=O)O	MsrA inhibitor 5.0 (no result: MsrA act, HTR5A ag ctr, MOR-DOR inv ag, HTR5A inv ag, OPRM1-OPRD1 ag) | MsrA conf inactive
CCOC(=O)C(C)/C(C)=N\Nc1ccc([N+](=O)[O-])cc1[N+](=O)[O-] (stereo not given)	MsrA inhibitor 15 | MsrA conf 13
COc1ccc(/C=C/C(=O)Nc2ccncc2)cc1OC	MsrA inhibitor 5.8 | MsrA conf inactive
N#C/C(=C\c1ccco1)C(=O)Nn1cnnc1	MsrA inhibitor 7.5 | MsrA conf 5.7
O=C(N/N=C/c1cc(Br)c(O)c(Br)c1)C1CC1	MsrA inhibitor 5.3 | MsrA conf 4.6
O=C(CC(=O)Nc1cccc(Cl)c1)N/N=C\c1ccccc1	none
NC(=S)N/N=C/C=C/c1ccccc1	MsrA inhibitor 5.2 | MsrA conf inactive
Cc1nn(C)cc1/C=C/C(=O)c1cccs1	MsrA inhibitor 5.4 | MsrA conf inactive
c1ccc(-c2onc3cc4c(cc23)OCCO4)cc1	MsrA inhibitor 5.1 | MsrA conf inactive
COc1ccccc1NS(=O)(=O)c1ccc(N/N=C(\C)C(C)C)c([N+](=O)[O-])c1	MsrA inhibitor 9.2 (no result: MsrA act) | MsrA conf inactive
CCO[C@@H]1OC(C(=O)NC2CC2)=C[C@H](c2c[nH]c3ccccc23)[C@H]1CCCO	none
CC(Nc1c([N+](=O)[O-])c(=O)oc2ccccc12)c1ccccc1 (stereo not given)	MsrA inhibitor 25 | MsrA conf 21
O=C(N[C@H](Cc1ccccc1)C(=O)NCCCc1ccccc1)[C@H]1O[C@@H](n2ccc(=O)[nH]c2=O)[C@H](O)[C@@H]1O	none (no result: MsrA act, HTR5A ag ctr, MOR-DOR inv ag, HTR5A inv ag, OPRM1-OPRD1 ag)
Cc1cc(C)n2nc(C(F)(F)F)c(-c3ccccc3)c2n1	MsrA inhibitor 4.8 | MsrA conf inactive
CCOC(=O)C1C(=O)C=C(c2ccc([N+](=O)[O-])cc2)CC1c1ccccc1 (stereo not given)	none
N#C/C(=C/c1ccc(Br)o1)C(N)=O	MsrA inhibitor 4.7 | MsrA conf 5.5
O=C(NC1CCCC1)[C@@H]1CCCN1C(=O)[C@H](Cc1cccnc1)NC(=O)N1CCOCC1	none (no result: MsrA act, HTR5A ag ctr, MOR-DOR inv ag, HTR5A inv ag, OPRM1-OPRD1 ag)
Cc1ccc(NC(=S)N/N=C2\CC(C)(C)Oc3ccc(O)cc32)cc1	none
O=C(O)c1ccc(NC2=C/C(=N/S(=O)(=O)c3cccs3)c3ccccc3C2=O)cc1	MsrA inhibitor 62.2 (no result: HTR5A ag ctr, MOR-DOR inv ag, HTR5A inv ag, OPRM1-OPRD1 ag) | MsrA conf 65.9
CCc1ccc(S(=O)(=O)/N=C2\C=C(Nc3cccc(C(=O)O)c3)C(=O)c3ccccc32)cc1	MsrA inhibitor 52.2 | MsrA conf 53.1
NC(=S)N/N=C/c1ccc(/C=N/NC(N)=S)cc1	MsrA inhibitor 10.0 | MsrA conf 9.0
CCN(CC)C(=O)C1=C(C)N(Cc2ccc(OC)cc2)C(=O)C(CC(=O)NCCN2CCOCC2)C1 (stereo not given)	none (no result: HTR5A ag ctr, MOR-DOR inv ag, HTR5A inv ag, OPRM1-OPRD1 ag)
CCOC(=O)CC(C)(C)/C(C)=N/Nc1ccc([N+](=O)[O-])cc1[N+](=O)[O-]	MsrA inhibitor 9.8 | MsrA conf 13
Cc1cc(C)c(S(=O)(=O)/N=C2\C=C(Nc3ccc(C(=O)O)cc3)C(=O)c3ccccc32)c(C)c1	MsrA inhibitor 18.9 | MsrA conf 20.8
Cc1cc(C)n2nc(N)c(N=Nc3ccccc3)c2n1	MsrA inhibitor 5.2 | MsrA conf inactive
CCc1nccn1C(=O)c1cnn2c(C(F)F)cc(-c3ccc(C)cc3)nc12	MsrA inhibitor 4.8 | MsrA conf 26
COc1ccc(-c2cc(-c3ccccc3)nc(=O)[nH]2)cc1	MsrA inhibitor 5.3 | MsrA conf inactive
Cc1ccc(OCC(=O)N/N=C\c2ccc(-c3cccc(C(=O)O)c3)o2)c(C)c1	MsrA inhibitor 5.3 | MsrA conf inactive
CC(C)(C)N1C(=O)c2ccccc2NC(=O)C1C(=O)NCCc1ccccc1F (stereo not given)	none (no result: MsrA act, HTR5A ag ctr, MOR-DOR inv ag, HTR5A inv ag, OPRM1-OPRD1 ag)
CN(C)c1ccc(/C=N/Nc2ccc(-n3ccnc3)nn2)cc1	MsrA inhibitor 6.0 | MsrA conf inactive
Cc1ccsc1/C=N\NC(=O)c1cc(C(C)(C)C)[nH]n1	MsrA inhibitor 5.3 | MsrA conf inactive
O=C(NCc1cccnc1)c1cc(C2CCCCN2S(=O)(=O)Cc2ccccc2)on1 (stereo not given)	none (no result: HTR5A ag ctr, MOR-DOR inv ag, HTR5A inv ag, OPRM1-OPRD1 ag)
CC1=C(C(=O)Nc2ccccc2F)C(c2cccs2)NC(=S)N1 (stereo not given)	none
COC(=O)C1=C(C)N(Cc2ccccc2)C(=S)NC1c1ccc(Cl)cc1 (stereo not given)	none (no result: MsrA act, HTR5A ag ctr, MOR-DOR inv ag, HTR5A inv ag, OPRM1-OPRD1 ag)
CCN(CC)S(=O)(=O)c1ccc(N/N=C/c2ccc(O)cc2)nc1	MsrA inhibitor 5.7 | MsrA conf 4.9
CC(=O)Nc1cccc(-c2ccnc3c2CC(C(=O)NCc2cccs2)O3)c1 (stereo not given)	none (no result: HTR5A ag ctr, MOR-DOR inv ag, HTR5A inv ag, OPRM1-OPRD1 ag)
CN(C)S(=O)(=O)n1cc(/C=C(\NC(=O)c2ccccc2)C(=O)NCCCN2CCOCC2)c2ccccc21	none
CCOC(=O)C1=C(Nc2ccc(Br)cc2)C(=O)N(CC)C1	none (no result: MsrA act, HTR5A ag ctr, MOR-DOR inv ag, HTR5A inv ag, OPRM1-OPRD1 ag)
O=C(Cn1cnc([N+](=O)[O-])c1)c1ccc(Cl)cc1	none
COc1ccc(OC)c(NC(=S)N(CCc2c(C)[nH]c3ccccc23)Cc2cccs2)c1	none
COc1ccc(NC(=O)/C(C#N)=C/c2ccc(Br)o2)cc1	none
COc1ccc2oc(=O)c(C(=O)NCc3ccc4c(c3)OCO4)cc2c1	none
COc1ccccc1N/C=C/C(=C(C#N)C#N)N(C)C	MsrA inhibitor 5.5 | MsrA conf inactive
Cc1ccc(Cl)cc1NC1=C/C(=N\S(=O)(=O)c2cccs2)c2ccccc2C1=O	MsrA inhibitor 5.6 | MsrA conf 8.2
Cc1cccc(C)c1NC(=O)/C(C#N)=C/c1cccs1	MsrA inhibitor 6.9 | MsrA conf inactive
NC[C@H](Cc1ccccc1)NCCCCC1CCCCC1	none
COc1ccc(CCNS(=O)(=O)c2ccc(Br)cc2)cc1OC	none
CCOC(=O)C1=CCN(S(=O)(=O)c2ccccc2C)C1c1ccc(Cl)c(Cl)c1 (stereo not given)	none (no result: HTR5A ag ctr, MOR-DOR inv ag, HTR5A inv ag, OPRM1-OPRD1 ag)
C[C@@H](NC(=O)c1coc(=O)c(Br)c1)c1ccccc1	MsrA inhibitor 4.8 | MsrA conf 4.8
